Source: PubChem BioAssay AID652054 (National Center for Advancing Translational Sciences (NCATS), 2013)
The campaign covered roughly 360,000 compounds. About 9,100 (2.5%) were called active. Inconclusive results (about 4%) are left out. Cut-off read from the data, not from the text of the source: active = max response below about -50%; inconclusive = no clear call, values can overlap the other calls; inactive = above that. For the sample, actives were picked, then their nearest neighbours and some compounds at random.

The compounds below were run against D(3) dopamine receptor (Homo sapiens) (UniProt P35462) (assay: qHTS of D3 Dopamine Receptor Antagonist: qHTS). Details: D3R cells, DiscoveRx beta-arrestin luminescence, antagonist mode; hits give low values.
Chain of D(3) dopamine receptor (Homo sapiens) (P35462 whole entry, looked up): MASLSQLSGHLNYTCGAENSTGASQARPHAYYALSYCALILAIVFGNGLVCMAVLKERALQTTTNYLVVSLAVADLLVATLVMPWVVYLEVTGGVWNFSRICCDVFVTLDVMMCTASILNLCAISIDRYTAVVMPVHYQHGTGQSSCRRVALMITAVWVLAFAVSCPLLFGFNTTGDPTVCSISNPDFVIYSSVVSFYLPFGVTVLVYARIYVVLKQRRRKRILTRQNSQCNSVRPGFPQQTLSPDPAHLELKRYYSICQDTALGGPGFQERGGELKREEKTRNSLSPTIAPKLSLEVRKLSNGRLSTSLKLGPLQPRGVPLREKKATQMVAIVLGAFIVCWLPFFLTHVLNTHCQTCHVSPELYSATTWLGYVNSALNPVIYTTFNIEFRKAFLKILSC
Procedure, shortened: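 Cells plated overnight at 1500 cells/well, then exposed to library compounds with dopamine controls for 90 minutes at 37 degrees C. DiscoveRx reagent added for 30–60 minutes at room temperature; luminescence read, quantitative HTS format.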
% is set by controls: 0 for no effect and ±100 for the full control effect.

Max response, negative = inhibition, inactive:
COc1ccc(CNC(=O)c2c(C)cc(=O)oc2C)cc1OC 2.8%
CC(=O)C[C@@H]1OC[C@H](C)N1S(=O)(=O)c1ccc(C)cc1 1.58%
CC(=O)Nc1cccc(-c2ccnc3c2CC(C)(C(=O)NCc2ccco2)O3)c1 (stereo not given) -21.1%
Fc1ccccc1/C=N/n1c(-c2cccnc2)n[nH]c1=S -11.6%
CN(C)CCOC1c2ccccc2-c2ccccc21 -17.2%
COc1ccc(S(=O)(=O)NC(C)C)cc1C(=O)NC1CCCCC1 11.4%
Cc1ccc(C(O)c2ncc(-c3ccccc3F)[nH]2)cc1F (stereo not given) -0.345%
Cc1cc(S(=O)(=O)Nc2ccc(C(=O)NCC(c3ccco3)N3CCCC3)cc2)ccc1F (stereo not given) 1.86%
O=c1c2ccccc2ncn1CCCCOc1ccccc1F -15.9%
CC1(C(=O)NCC2CCOCC2)Cc2c(-c3cccc(C(N)=O)c3)ccnc2O1 (stereo not given) -8.42%
CC(NC(=O)c1cccc(S(=O)(=O)N2CCc3ccccc3C2)c1)c1ccco1 (stereo not given) 4.52%
Nc1nc(CSc2nnnn2-c2ccccc2)nc(Nc2ccccc2)n1 16%
O=C(NCCS(=O)(=O)NCc1ccc(F)cc1)c1ccccc1 -8.19%
COC(=O)c1ccc2nc(-c3ccc(OC)c(OC)c3)c(Cc3ccccc3)n2c1 1.12%
S=c1[nH]nc(-c2ccncc2)n1/N=C/c1ccccc1Cl 38%
CC1CSc2nnc(CCc3ccccc3)n21 (stereo not given) -21.1%
COc1ccc(Cl)cc1NC(=O)CN(C)C(=O)c1cn(-c2ccccc2)nc1-c1cccs1 0.189%
CC(C)C1CC2=C(C(=O)OC(C)(C)O2)C(c2ccc(F)cc2)O1 (stereo not given) -3.03%
CCNC(=O)N1CCCC(C(=O)c2ccc(-c3ccccc3)cc2)C1 (stereo not given) 10.6%
COc1cc(C=C(OC(C)=O)c2ccc3c(c2)OCO3)cc(OC)c1OC 24.2%
COC(=O)c1ccc2nc(-c3ccccc3)c(Cc3ccc(OC)cc3C)n2c1 -9.42%
Cc1ccc(S(=O)(=O)N(CCc2ccccc2)c2ccc3c(c2)C2CC3CCN2C(=O)OCc2ccccc2)cc1 (stereo not given) 0%
CO[C@@H]1CN(C)C(=O)c2cc(NC(=O)C3CC3)ccc2OC[C@H](C)N(C(=O)CN2CCOCC2)C[C@@H]1C -4.53%
CCC(C)CN1C(=O)CSCC1(C)C(=O)NCc1ccccc1 (stereo not given) 6.99%
Cc1ccc(S(=O)(=O)Nc2nc(C)cc(-n3nc(C)cc3C)n2)cc1 -12.2%
CC1(C(=O)NCc2ccccc2)CSCC(=O)N1CCCn1ccnc1 (stereo not given) 11.4%
CCCC(=O)N1CCC1(C)C(=O)NCc1ccc(SC)cc1 (stereo not given) -2.93%
CCOc1ccc(CN2CCN(CCCc3ccccc3)C(CCO)C2)cc1 (stereo not given) -25.6%
CC(=O)NC(c1ccccc1)c1nc(-c2ccccc2C)cs1 (stereo not given) -13.7%
CCOC(=O)C1=CC[C@@H](c2ccccc2)N(S(=O)(=O)c2ccc(C)cc2)[C@H]1c1ccc(CC)cc1 4.64%
COCCN1CCN(C(=O)c2cc(COc3ccc(F)cc3Cl)on2)CC1 -9.58%
C/C=C(\C)C(=O)NCCN1C2=NC[C@H](Cc3ccc(O)cc3)N2C[C@@H]1Cc1ccc(OC)cc1 -17.1%
Cc1cc(-n2nc(C)cc2C)n2ncc(-c3ccccc3)c2n1 17.7%
CCc1c(-c2ccc(F)cc2)ncn1Cc1cccc(-c2ccccc2)c1 -10.3%
O=C(CC[C@H]1O[C@@H](n2ccc(=O)[nH]c2=O)[C@H](O)[C@@H]1O)N[C@H](Cc1ccccc1)C(=O)NCc1ccco1 23.3%
C=CCOc1cccc(C2C(C(=O)c3ccc(C)o3)=C(O)C(=O)N2CCN2CCOCC2)c1 (stereo not given) 0.324%
O=C(CNC(=O)N1CC(=O)Nc2ccccc21)Nc1ccc(Br)cc1F 0%
Cc1ccc(C)c(C(O)c2ncc(-c3cccc4ccccc34)[nH]2)c1 (stereo not given) -3.53%
CCOC(=O)C=Cc1ccc(C(=O)OCC)[nH]1 20.2%
COCCNC(=O)c1cc2c(Br)ccc(Br)c2nc1N -12.2%
O=C(C[n+]1cc(-c2ccc(Cl)c(Cl)c2)n2c1CCC2)c1cccs1 -18.5%
COc1ccc(C(c2nnnn2C2CCCCC2)N2CCN(c3ccccc3F)CC2)cc1 (stereo not given) -13.2%
COc1ccc(NC(=O)C(c2ccncc2)n2c(=O)c(-c3cc4ccccc4[nH]3)nc3ccccc32)cc1 (stereo not given) 12.2%
CC1(C(=O)NCc2ccc3c(c2)OCO3)CCN1CCc1ccccc1 (stereo not given) -10.3%

Max response, negative = inhibition, active:
S=c1[nH]nc2c3c4c(sc3ncn12)CCCC4 -92.7%
CC(C)CCNc1nc(N2CCCC2)c2c(c1C#N)CCN(C)C2 -65.7%
CCOc1ccccc1NC(=O)c1cc(S(=O)(=O)N2CCC3(CC2)OCCO3)ccc1F -83.8%
CN(CC#CCC(c1ccccc1)c1ccccc1)C(C)(C)C -61.6%
O=C(NC1CCN(Cc2ccccc2)CC1)c1ccc(Oc2cc(Cl)cc(Cl)c2)o1 -87.6%
CN(C)/N=C/c1cc(Cl)cc([N+](=O)[O-])c1O -79.8%
Cc1ccc(OCCCCN2CCCCC2)c(Br)c1 -102%
OC(COCC1COc2ccccc2O1)CN1CCN(c2ccc(F)cc2)CC1 (stereo not given) -58.5%
COc1ccc(C)cc1N(C(=O)Cn1nnc(-c2ccc(C)o2)n1)C(C(=O)NC1CCCC1)c1ccncc1 (stereo not given) -57.8%
O=C(CCCNS(=O)(=O)c1cccc2nsnc12)NCCN1CCN(c2ccccc2F)CC1 -84.7%
CC(=O)Nc1ccc(N2C(=O)C3C4CC(=O)C(c5ccccc54)C3C2=O)cc1 (stereo not given) -60%
